Laboratory results as given in PubChem BioAssay (Tox21).
Where “and” joins values, the source holds several entries; their conditions need not be identical. Identical values can stand only once. Inconclusive results are not listed. Unmarked numbers belong to inactive results. Calls of active or inactive are those of the source. Calls follow the shape of the dose curve; as a rule, active = well fitted inhibition curve with a large enough effect in the repeat runs; inconclusive = weak or mixed curves; inactive = no such curve, though single readings can be large or run the other way.

molecular target: Cytochrome P450 2D6 (Homo sapiens) (UniProt P10635); experiment: Cytochrome P450 Family 2 Subfamily D Member 6 (CYP2D6) small molecule antagonists: luciferase reporter qHTS assay (AID 1671196); details: P450-Glo CYP2D6 enzyme assay, luciferin luminescence, 1 h; series mostly up to 115 µM; activity change, negative = inhibition: at the top concentration; also: nearly all actives have a fitted effect of over 50% in size
Outline: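 Cell-free P450-Glo system: CYP2D6 with proluciferin substrate was pre-incubated with compound for 10 min, then reacted with NADPH regeneration for 1 h at room temperature. Luciferin product was detected after 20 min, and data were reported as relative luminescence units.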
% is scaled to controls: 0 for no effect and ±100 for the full control effect; potency is read from the fitted curve at half-maximal effect.

Chain of Cytochrome P450 2D6 (Homo sapiens) (P10635 whole entry, looked up): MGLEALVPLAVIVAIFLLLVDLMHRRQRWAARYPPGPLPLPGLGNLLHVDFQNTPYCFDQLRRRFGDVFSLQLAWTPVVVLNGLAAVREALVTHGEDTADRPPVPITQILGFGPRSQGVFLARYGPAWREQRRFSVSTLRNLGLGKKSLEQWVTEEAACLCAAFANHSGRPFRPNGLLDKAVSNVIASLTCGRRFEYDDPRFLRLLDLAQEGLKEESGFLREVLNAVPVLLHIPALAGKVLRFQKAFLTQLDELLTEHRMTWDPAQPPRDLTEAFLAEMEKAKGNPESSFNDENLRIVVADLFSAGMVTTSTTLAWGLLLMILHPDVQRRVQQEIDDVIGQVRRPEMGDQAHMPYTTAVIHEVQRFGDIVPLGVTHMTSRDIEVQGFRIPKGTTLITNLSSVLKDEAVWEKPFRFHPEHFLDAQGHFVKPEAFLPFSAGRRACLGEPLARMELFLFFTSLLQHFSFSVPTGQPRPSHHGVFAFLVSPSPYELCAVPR

Row | Structure (SMILES) | activity change, negative = inhibition | Potency
1 | CCN(CCC#N)c1ccc(N=Nc2c(Cl)cc([N+](=O)[O-])cc2Cl)cc1 | -17.2% | 
2 | O=C(OC[C@H]1O[C@@H](OC(=O)c2cc(O)c(O)c(OC(=O)c3cc(O)c(O)c(O)c3)c2)[C@H](OC(=O)c2cc(O)c(O)c(OC(=O)c3cc(O)c(O)c(O)c3)c2)[C@@H](OC(=O)c2cc(O)c(O)c(OC(=O)c3cc(O)c(O)c(O)c3)c2)[C@@H]1OC(=O)c1cc(O)c(O)c(OC(=O)c2cc(O)c(O)c(O)c2)c1)c1cc(O)c(O)c(OC(=O)c2cc(O)c(O)c(O)c2)c1 | -17.1% [at 23.6 µM] | 
3 | C/C=C(\C)C(=O)OCc1ccccc1 | 0.611% | 
4 | COc1cc(/C=C/C(=O)O[C@H]2CC[C@]34C[C@]35CC[C@]3(C)[C@@H]([C@H](C)CCC=C(C)C)CC[C@@]3(C)[C@@H]5CC[C@H]4C2(C)C)ccc1O | -3.66% [at 53 µM] | 
5 | CCc1oc2ccccc2c1C(=O)c1cc(Br)c(O)c(Br)c1 | -0.288% [at 53 µM] | 
6 | Nc1ccccc1O |  | 31.3 µM (active)
7 | c1cc(C(c2ccc(OCC3CO3)cc2)c2ccc(OCC3CO3)cc2)ccc1OCC1CO1 (stereo unspecified) | -24.7% | 
8 | S=c1[nH]c2ccccc2s1 |  | 39.9 µM (active)
9 | Clc1ccc2cc3ccccc3cc2c1 | -12% | 
10 | O=C1C=CC(=O)N1 | 0.201% | 
11 | CCCCCCCCn1sc(Cl)c(Cl)c1=O |  | 28.3 µM (active)
12 | CO[Si](CCCNc1ccccc1)(OC)OC | -10.8% | 
13 | O=C1Cc2cc(CCN3CCN(c4nsc5ccccc45)CC3)c(Cl)cc2N1 | -101% [at 53 µM] | 
14 | O=C1c2ccccc2Cc2ccccc21 | -17.5% | 
15 | CN(C)CCCOC1(Cc2ccccc2)CCCCCC1 |  | 1.55 µM (active)
16 | CCC1OCC(COc2ccc(Oc3ccccc3)cc2)O1 (stereo unspecified) | -22.3% | 
17 | OCCCCCCCCCCCCBr | -7.31% | 
18 | Cc1oc(-c2ccccc2)nc1CCC(=O)c1ccc(CC2SC(=O)NC2=O)cc1 (stereo unspecified) | 0.347% [at 53 µM] | 
19 | O=C(OCC1CO1)C1CCCCC1C(=O)OCC1CO1 (stereo unspecified) | -26% | 
20 | CC1=NC(C)OC1C (stereo unspecified) |  | 71 µM (active)
21 | CCCCCCCCOC(=O)c1ccc(O)cc1 |  | 56.2 µM (active) and 39.9 µM (active)
